# Source: article PMC4336329 (PLoS ONE, 2015)
# Screen size: about 310,000 compounds; about 2,200 (0.71%) showed an effect of 50% or more. The effect is printed as a negative number. Only a selection was taken, and strong results are over-represented in it overall.
# Target: human ether-à-go-go-related gene (hERG) potassium channel (human, UniProt Q12809)
# Assay: primary screen, population patch clamp on CHO cells stably expressing hERG; higher = less effect of the substance
# human ether-à-go-go-related gene (hERG) potassium channel, sequence (Q12809 whole entry, looked up): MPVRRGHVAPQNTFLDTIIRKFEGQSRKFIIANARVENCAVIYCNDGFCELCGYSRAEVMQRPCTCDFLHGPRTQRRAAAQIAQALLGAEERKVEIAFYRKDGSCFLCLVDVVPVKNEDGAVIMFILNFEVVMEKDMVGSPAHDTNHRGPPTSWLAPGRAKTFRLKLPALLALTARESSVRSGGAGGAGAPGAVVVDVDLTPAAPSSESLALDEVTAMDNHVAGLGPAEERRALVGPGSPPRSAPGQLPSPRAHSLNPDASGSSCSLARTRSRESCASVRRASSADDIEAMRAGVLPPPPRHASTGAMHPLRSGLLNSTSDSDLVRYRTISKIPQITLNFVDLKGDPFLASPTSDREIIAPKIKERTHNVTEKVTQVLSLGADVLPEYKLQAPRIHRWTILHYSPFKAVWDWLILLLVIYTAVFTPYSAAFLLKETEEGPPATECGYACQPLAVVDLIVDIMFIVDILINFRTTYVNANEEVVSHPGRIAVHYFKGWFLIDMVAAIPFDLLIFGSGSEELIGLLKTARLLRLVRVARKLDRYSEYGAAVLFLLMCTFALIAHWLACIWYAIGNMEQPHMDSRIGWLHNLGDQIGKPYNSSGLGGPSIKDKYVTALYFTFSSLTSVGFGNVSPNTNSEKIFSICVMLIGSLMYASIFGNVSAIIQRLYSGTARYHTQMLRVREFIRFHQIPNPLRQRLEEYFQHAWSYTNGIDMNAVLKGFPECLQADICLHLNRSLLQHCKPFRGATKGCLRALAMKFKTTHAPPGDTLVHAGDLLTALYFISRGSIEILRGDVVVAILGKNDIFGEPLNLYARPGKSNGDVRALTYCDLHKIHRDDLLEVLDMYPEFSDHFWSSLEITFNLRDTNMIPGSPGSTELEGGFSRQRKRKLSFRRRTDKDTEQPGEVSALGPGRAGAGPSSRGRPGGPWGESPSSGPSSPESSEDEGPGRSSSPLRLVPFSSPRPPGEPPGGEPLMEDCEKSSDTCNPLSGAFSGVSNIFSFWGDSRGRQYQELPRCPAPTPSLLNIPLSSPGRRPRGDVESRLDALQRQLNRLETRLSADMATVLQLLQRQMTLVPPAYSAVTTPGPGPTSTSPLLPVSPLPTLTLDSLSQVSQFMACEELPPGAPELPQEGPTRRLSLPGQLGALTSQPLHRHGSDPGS
row,SMILES,"hERG current change (%, negative = inhibition) at 1uM [%]"
1,O=C(N/N=C1\CCCc2ccccc21)c1cccc(Br)c1,9.96
2,N=c1c(C(=O)NC2CCCCC2)cc2c(=O)n3ccccc3nc2n1Cc1cccnc1,-50.6
3,CCc1ccc(CN2CCN(Cc3ccc(SC)cc3)CC2)cc1.O=C(O)C(=O)O,-27.1
4,Cc1cccc(OCC(O)Cn2c(=N)n(CCN3CCCCC3)c3ccccc32)c1.Cl (stereo not drawn),-59.8
5,Cn1c(=O)c2c(nc(SCCN3CCOCC3)n2Cc2ccccc2Cl)n(C)c1=O,-8.97
6,COc1ccc(/C=C/CN2CCN(Cc3ccccc3)C(CCO)C2)cc1 (stereo not drawn),-28.9
7,COc1ccc2c(c1)C(=O)CC(c1ccc3c(c1)OCCO3)O2 (stereo not drawn),16.1
8,c1ccc2c(c1)OCCOCCOCCOCCOc1ccccc1OCCOCCOCCO2,-11.5
9,CCCn1c2ccccc2c2cnn(CC(=O)NC3CCCCC3)c(=O)c21,10.5
10,CC(C)c1ccccc1OS(N)(=O)=O,4.02
11,COc1ccc(CCNC(=O)c2cc3c(=O)n4cccc(C)c4nc3n(CC3CCCO3)c2=N)cc1 (stereo not drawn),-79.4
12,C=CCOC(=O)Nc1ccc(Cl)cc1NC(=O)OCC=C,0.411
13,CC(C)[C@H](NS(=O)(=O)c1ccccc1)C(=O)OCn1nnc2ccccc2c1=O,4.31
14,CCOc1ccc(C(=S)N2CCCC2)cc1,5.79
15,COc1ccc(O)c(C(=O)c2cc(C#N)c(=O)n(Cc3ccccc3)c2)c1,8.35
16,CC(C)(Oc1ccc(Cl)cc1)C(=O)N1CCN(c2ccccn2)CC1,-1.81
17,N#Cc1nc(-c2ccc(F)cc2)oc1NCc1cccc2c1OCO2,13.6
18,CCOc1ccc(/C=N/NC(=O)c2cccc3ccccc23)c(OCC)c1,13.6
19,Br.N=C1c2ccccc2CN1c1ccc(N2CCOCC2)c(S(=O)(=O)Nc2ccc(Cl)cc2)c1,-89.2
20,CC1CN(CC(=O)NCc2ccccc2)CC(C)O1 (stereo not drawn),19.2
21,Cc1cc(=O)n(C)c(=O)n1CCCCCCOc1ccc([N+](=O)[O-])cc1,-11.1
22,Cc1cc(C)nc(/N=C(\N)Nc2ccc(C(C)C)cc2)n1,-3.29
23,CCOc1ccc2nc(SCC(=O)N(CC(C)C)c3c(N)n(Cc4ccccc4)c(=O)[nH]c3=O)[nH]c2c1,9.81
24,CC1CCN(CCn2c(=S)[nH]c3ccccc3c2=O)CC1,1.9
25,O=C(NCC1CCCCC1)c1ccc([N+](=O)[O-])cc1,8.06
26,COc1ccc(CNC(=O)COC(=O)CC2CC3CCC2C3)cc1OC (stereo not drawn),6.66
27,CCCCNCC(=O)Nc1ccc(NC(=O)CNCCCC)cc1,16.2

row,SMILES,"hERG current change (%, negative = inhibition) at 1uM [%]"
1,C/C(=N\N1CCN(c2ccc(Cl)cc2)CC1)c1cccs1,4.52
2,CCOC(=O)C1CCN(CC(O)COc2ccc(C(C)=O)cc2)CC1.Cl (stereo not drawn),-30.4
3,CCOC(=O)c1cnc2ccccc2c1NCCO,-15.2
4,Cc1ccc(NC(=S)NNC(=O)Cn2nc(C(F)F)cc2C(F)F)cc1,13.6
5,CCN(CC)c1ccc(NC(=O)CN2CCN(CC(=O)Nc3ccc(OC)cc3)CC2)cc1,-59.5
6,O=c1c2cc(NC(=S)NCCCN3CCC(Cc4ccccc4)CC3)ccc2nc2n1CCCCC2,-57.1
7,COc1ccc(/C=N/NC(=O)C2c3ccccc3Oc3ccccc32)c(OC)c1,11.6
8,CCN(CC)S(=O)(=O)c1ccc(Cl)c(NC(=O)CSc2nnc(-c3cccs3)o2)c1,5.51
9,COc1ccc(-c2coc3c(CN4CCCCC4)c(O)c(CN4CCCCC4)c(O)c3c2=O)cc1,-88
10,CCOC(=O)N1CCN(CCC(=O)Nc2ccc(OC)cc2OC)CC1,3.55
11,O=C(Cc1ccc(Cl)c(Cl)c1)Nc1ccc2[nH]c(=O)[nH]c2c1,4.75
12,COc1ccc(C2c3ccc4ccccc4c3Oc3ncn(CCCN(C)C)c(=N)c32)cc1 (stereo not drawn),-29
13,Cc1cc(N2CCCC2)ccc1NC(=O)CN1C(=O)NC(C)(c2ccccc2)C1=O (stereo not drawn),16
14,O=C(CCc1nc2ccccc2c(=O)[nH]1)N1CCN(C/C=C/c2ccccc2)CC1,-12.3
15,Cc1ccc(Cl)cc1NS(=O)(=O)Cc1ccccc1,14.1
16,O=S(=O)(Nc1cc(F)ccc1F)c1cccc2nonc12,-61
17,Cn1cc(-c2nnnn2-c2ccccc2)c(=O)c2ccccc21,1.73
18,COc1cc(CN2CCN(Cc3ccc([N+](=O)[O-])cc3)CC2)c([N+](=O)[O-])cc1OC.O=C(O)C(=O)O,-25.4
19,COCCn1nnnc1C(c1ccc(OC)cc1OC)N1CCN(c2ccccc2F)CC1.Cl (stereo not drawn),-2.19
20,Cc1ccc(S(=O)(=O)N2CCN(C3CCN(Cc4ccccc4)CC3)CC2)cc1.O=C(O)C(=O)O,-75.3
21,COc1ccc(C[C@H]2CN3C(=NC[C@@H]3Cc3ccc(O)cc3)N2CCNC(=O)c2ccc(C)c(Br)c2)cc1,-18.4
22,Cc1ccc(OCC(O)Cn2c(=N)n(Cc3ccccc3)c3ccccc32)cc1.Cl (stereo not drawn),-61
23,N#Cc1ccc(C2=CC(=O)C[C@H](c3ccc(Cl)cc3)C2)cc1,-51.9
24,Cc1ccc(-n2cc(CN3CCC(CO)(Cc4ccccc4)CC3)cn2)cc1,-22
25,COc1ccc(N2CCN(CC(O)COc3ccc(F)cc3)CC2)cc1.Cl (stereo not drawn),-47.8
26,Cc1ccc(NC(=O)CN2C(=O)NC(C)(c3ccc(Cl)cc3)C2=O)cc1 (stereo not drawn),14.4
27,O=C(NCC1CCN(C(=O)c2cccc([N+](=O)[O-])c2)CC1)c1cccc([N+](=O)[O-])c1,-5.98
